# Data from the supplement of paper PMC8728848.
# The sample as a whole holds a higher share of the strongest signals than the screen did.
# Experiments:
# Experiment in all cases: glycan array binding signal (z-score within array); higher = stronger binding
# Conditions in all cases: glycan notation: IUPAC condensed, linker removed
# Fuc(a1-2)Gal(b1-3)GalNAc = target: Fuc(a1-2)Gal(b1-3)GalNAc
# In short: (§1)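 Glycan array data came from 3228 arrays in the Consortium for Functional Glycomics database, and only arrays with an available protein sequence were kept. Glycan names were put into IUPAC-condensed notation, and columns mapping to the same glycan were averaged. The binding signal is a within-array Z-score, averaged across arrays of one protein sequence run at different concentrations or buffers and across linkers. A negative Z-score can be read as non-binding.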
# [1] = target: Fuc(a1-2)[Gal(a1-3)]Gal(b1-4)Glc
# In short: as §1
# [2] = target: Fuc(a1-2)[Gal(a1-3)]Gal(b1-4)GlcNAc(b1-2)Man(a1-3)[Fuc(a1-2)[Gal(a1-3)]Gal(b1-4)GlcNAc(b1-2)Man(a1-6)]Man(b1-4)GlcNAc(b1-4)GlcNAc
# In short: as §1
# [3] = target: Fuc(a1-2)[Gal(a1-4)]Gal(b1-4)GlcNAc
# In short: as §1
# [4] = target: Fuc(a1-2)[GalNAc(a1-3)]Gal(b1-3)GalNAc(a1-3)[Fuc(a1-2)]Gal(b1-4)GlcNAc
# In short: as §1
# [5] = target: Gal(a1-4)Gal(b1-3)GlcNAc(b1-2)Man(a1-3)[Gal(a1-4)Gal(b1-3)GlcNAc(b1-2)Man(a1-6)]Man(b1-4)GlcNAc(b1-4)GlcNAc
# In short: as §1
# Gal(a1-6)Glc = target: Gal(a1-6)Glc
# In short: as §1
# Gal(b1-2)Gal = target: Gal(b1-2)Gal
# In short: as §1
# [6] = target: Gal(b1-3)Gal(b1-4)GlcNAc(b1-2)Man(a1-3)[Gal(b1-3)Gal(b1-4)GlcNAc(b1-2)Man(a1-6)]Man(b1-4)GlcNAc(b1-4)GlcNAc
# In short: as §1
# Gal(b1-3)GalNAc = target: Gal(b1-3)GalNAc
# In short: as §1
# [7] = target: Gal(b1-3)GlcNAc(b1-2)[Gal(b1-3)GlcNAc(b1-6)]Man(a1-6)[Gal(b1-3)GlcNAc(b1-2)Man(a1-3)]Man(b1-4)GlcNAc(b1-4)GlcNAc
# In short: as §1
# [8] = target: Gal(b1-3)GlcNAc(b1-3)Gal(b1-4)Glc
# In short: as §1
# [9] = target: Gal(b1-3)[Neu5Ac(a2-6)]GalNAc
# In short: as §1
# [10] = target: Gal(b1-3)[Neu5Ac(b2-6)]GalNAc
# In short: as §1
# Gal(b1-4)GlcNAc = target: Gal(b1-4)GlcNAc
# In short: as §1
# [11] = target: Gal(b1-4)GlcNAc(b1-3)Gal(b1-4)Glc
# In short: as §1
# [12] = target: Gal(b1-4)GlcNAc(b1-3)[Gal(b1-4)GlcNAc(b1-6)]Gal(b1-4)GlcNAc
# In short: as §1
# [13] = target: Gal(b1-4)GlcNAc(b1-6)Gal(b1-4)GlcNAc
# In short: as §1
# Gal3S(b1-3)GalNAc = target: Gal3S(b1-3)GalNAc
# In short: as §1
# [14] = target: GlcNAc(a1-4)Gal(b1-4)GalNAc
# In short: as §1
# [15] = target: GlcNAc(a1-4)Gal(b1-4)GlcNAc(b1-3)Gal(b1-4)Glc
# In short: as §1
# [16] = target: GlcNAc(b1-2)Gal(b1-3)GalNAc
# In short: as §1
# [17] = target: GlcNAc(b1-3)Gal(b1-3)GalNAc
# In short: as §1
# GlcNAc(b1-3)GalNAc = target: GlcNAc(b1-3)GalNAc
# In short: as §1
# Kdn(a2-3)Gal(b1-3)GalNAc = target: Kdn(a2-3)Gal(b1-3)GalNAc
# In short: as §1
# Neu5Ac(a2-3)Gal = target: Neu5Ac(a2-3)Gal
# In short: as §1
# [18] = target: Neu5Ac(a2-3)Gal(b1-3)GalNAc
# In short: as §1
# [19] = target: Neu5Ac(a2-3)Gal(b1-3)GalNAc(b1-4)[Neu5Ac(a2-8)Neu5Ac(a2-3)]Gal(b1-4)Glc
# In short: as §1
# [20] = target: Neu5Ac(a2-3)Gal(b1-4)GlcNAc
# In short: as §1
# [21] = target: Neu5Ac(a2-3)Gal(b1-4)GlcNAc(b1-6)[Neu5Ac(a2-3)Gal(b1-3)]GalNAc
# In short: as §1
# [22] = target: Neu5Ac(a2-3)Gal(b1-4)[Fuc(a1-3)]GlcNAc(b1-3)Gal(b1-4)GlcNAc
# In short: as §1
# [23] = target: Neu5Ac(a2-3)GalNAc(b1-4)GlcNAc
# In short: as §1
# [24] = target: Neu5Ac(a2-6)Gal(b1-4)GlcNAc(b1-3)Gal(b1-4)[Fuc(a1-3)]GlcNAc(b1-3)Gal(b1-4)[Fuc(a1-3)]GlcNAc
# In short: as §1
# [25] = target: Neu5Gc(a2-3)Gal(b1-3)[Fuc(a1-4)]GlcNAc
# In short: as §1
binder,measurement,setting,value
"Tap1 (Sordaria macrospora), Q50IV4 (protein) MSHHHHHHHHYTLHLRLINDTSDTLTLVEQTSWWGKNTIWSQVRSTGVHVLSMAASGSSGMLRFQTSKGDFFAVAVGVHNYKRWCDVLVDTADEAPLTKLHPKYYDDKDAKYQALWAQASEFEAKSKSGKTVRIKFYQADGNVLRATVEYL",glycan array binding signal (z-score),Fuc(a1-2)Gal(b1-3)GalNAc,2.96
same,glycan array binding signal (z-score),[1],-0.234
same,glycan array binding signal (z-score),[2],-0.244
same,glycan array binding signal (z-score),[3],-0.242
same,glycan array binding signal (z-score),[4],-0.246
same,glycan array binding signal (z-score),[5],-0.221
same,glycan array binding signal (z-score),Gal(a1-6)Glc,-0.248
same,glycan array binding signal (z-score),Gal(b1-2)Gal,-0.207
same,glycan array binding signal (z-score),[6],-0.225
same,glycan array binding signal (z-score),Gal(b1-3)GalNAc,3.97
same,glycan array binding signal (z-score),[7],-0.179
same,glycan array binding signal (z-score),[8],-0.23
same,glycan array binding signal (z-score),[9],4.09
same,glycan array binding signal (z-score),[10],-0.25
same,glycan array binding signal (z-score),Gal(b1-4)GlcNAc,-0.237
same,glycan array binding signal (z-score),[11],-0.235
same,glycan array binding signal (z-score),[12],-0.264
same,glycan array binding signal (z-score),[13],-0.224
same,glycan array binding signal (z-score),Gal3S(b1-3)GalNAc,5.01
same,glycan array binding signal (z-score),[14],0.868
same,glycan array binding signal (z-score),[15],-0.223
same,glycan array binding signal (z-score),[16],2.86
same,glycan array binding signal (z-score),[17],2.84
same,glycan array binding signal (z-score),GlcNAc(b1-3)GalNAc,1.62
same,glycan array binding signal (z-score),Kdn(a2-3)Gal(b1-3)GalNAc,3.63
same,glycan array binding signal (z-score),Neu5Ac(a2-3)Gal,-0.232
same,glycan array binding signal (z-score),[18],4.27
same,glycan array binding signal (z-score),[19],-0.198
same,glycan array binding signal (z-score),[20],-0.251
same,glycan array binding signal (z-score),[21],1.16
same,glycan array binding signal (z-score),[22],-0.144
same,glycan array binding signal (z-score),[23],-0.247
same,glycan array binding signal (z-score),[24],-0.176
same,glycan array binding signal (z-score),[25],-0.24
